# Test results from PubChem BioAssay (NCATS).
# Values joined by “and” are separate entries in the source; they are usually repeats but may differ in a detail not shown here. Equal values may be shown once. Records with an inconclusive call do not appear. A number with no mark means an inactive call. Active and inactive are the calls of the source. The call rests on the fitted dose curve; in most records, active means well fitted curve in the direction sought with a large enough effect; inconclusive means small, poorly fitted or top-dose-only effect, or another doubt; inactive means no such curve, though single readings can be large or run the other way.
# Assay: qHTS Assay for Identifying Gametocytocidal Compounds (AID 743244);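 on max response: actives lower the fluorescent signal which means gametocytes are killed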
# Conditions: P. falciparum 3D7 stage III-V gametocytes, alamarBlue, 72 h; max response: stronger effect = lower value
# Method in brief: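 Fluorescence at Ex 525/Em 598 nm, recorded 24 h after alamarBlue addition, reports residual metabolic activity of 3D7 gametocytes (stages III–V) following 72 h compound exposure at 37 °C, 5% CO2.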
# On the % scale 0 is the no-effect control and ±100 the full control effect; potency means the concentration at half of the fitted maximal effect.
SMILES,max response,Potency
O=CCCCC=O,-1.12%,
C[C@@H]1C[C@H]2[C@@H]3CCC4=CC(=O)C=C[C@]4(C)[C@@]3(F)[C@@H](O)C[C@]2(C)[C@@]1(O)C(=O)COP(=O)(O)O,10.9%,
CC(=O)Oc1cc(C)c(OC(C)=O)c2ccccc12,,6.31 µM (active)
CC(C)(C)NC(=O)[C@@H]1C[C@@H]2CCCC[C@@H]2CN1C[C@@H](O)[C@H](Cc1ccccc1)NC(=O)[C@H](CC(N)=O)NC(=O)c1ccc2ccccc2n1,,10 µM (active)
C=CC1=C(C)C2=CC3=NC(=C(CC(=O)[O-])C4=NC(=C(C)C4=C([O-])[O-])C=c4[n-]c(c(C)c4CC)=CC1=N2)C(CCC(=O)[O-])C3C.[Cu+2].[Na+].[Na+].[Na+] (stereo unspecified),14.4%,
CO[C@H]1C=CO[C@@]2(C)Oc3c(C)c(O)c4c(O)c(c5c(nc6cc(C)ccn65)c4c3C2=O)NC(=O)/C(C)=C\C=C[C@H](C)[C@H](O)[C@@H](C)[C@@H](O)[C@@H](C)[C@H](OC(C)=O)[C@@H]1C,,12.6 µM (active)
CC[N+](CC)(CC)CCC(O)(c1ccccc1)C1CCCCC1 (stereo unspecified),4.48%,
O=C(O)C1CCCN1 (stereo unspecified),5.42%,
O=C(COc1ccc(Cl)cc1)OCCNC12CC3CC(CC(C3)C1)C2,-2.86%,
CC1(C)S[C@@H]2[C@H](NC(=O)C(N)c3ccccc3)C(=O)N2[C@H]1C(=O)OC1OC(=O)c2ccccc21 (stereo partly specified),16.4%,
CNC(C)[C@@H]1CC[C@@H](N)[C@@H](O[C@H]2[C@H](O)[C@@H](O[C@H]3OC[C@](C)(O)[C@H](NC)[C@H]3O)[C@H](N)C[C@@H]2N)O1 (stereo partly specified),5.9%,
CC(C)(C)C(=O)OCOC(=O)[C@@H]1N2C(=O)[C@@H](N=CN3CCCCCC3)[C@H]2SC1(C)C,2.95%,
O=C(O)C[C@H](O)C[C@H](O)/C=C/c1c(C2CC2)nc2ccccc2c1-c1ccc(F)cc1,4.27%,
O=C(Nc1cccc(C(F)(F)F)c1)c1cc(Br)cc(Br)c1O,-2.44%,
CCCCCCCC(=O)O,10%,
O=S(=O)(O)O,-4.98%,
Nc1ccn([C@H]2CS[C@@H](CO)O2)c(=O)n1,6.99% and 7.67%,
CCC1OC(=O)C[C@@H](O)[C@H](C)[C@@H](O[C@@H]2O[C@H](C)C[C@H](N(C)C)[C@H]2O)[C@@H](CC=O)C[C@@H](C)C(=O)/C=C/[C@]2(C)OC2C1C (stereo partly specified),,10 µM (active)

SMILES,max response,Potency
CC(=O)N(CC(C)C(=O)O)c1c(I)cc(I)c(N)c1I (stereo unspecified),4.12%,
COC(=O)CCC(=O)CN,-0.174%,
O=C(Nc1ccc(Br)cc1)c1cc(Br)c(Br)s1,1.98%,
Cc1onc(-c2ccccc2)c1C(=O)N[C@@H]1C(=O)N2[C@@H]1SC(C)(C)[C@@H]2C(=O)O,-0.392%,
CNc1cc(OC)c(C(=O)N[C@H]2CCN(Cc3ccccc3)[C@H]2C)cc1Cl,-16.8%,
COc1ccc(C[C@H](N)C(=O)N[C@H]2[C@@H](O)[C@H](n3cnc4c(N(C)C)ncnc43)O[C@@H]2CO)cc1,,1.05 µM (active)
CCC(=O)O[C@@H]1CC(=O)O[C@H](C)C/C=C/C=C/[C@H](O)[C@H](C)C[C@H](CC=O)[C@H](O[C@@H]2O[C@H](C)[C@@H](O[C@H]3C[C@@](C)(O)[C@@H](OC(=O)CC)[C@H](C)O3)[C@H](N(C)C)[C@H]2O)[C@H]1OC,4.15%,
O=C(O)CCC(=O)C(=O)O,11.5%,
Nc1c(Br)cc(Br)cc1CNC1CCC(O)CC1 (stereo unspecified),19%,
C[C@@H]1[C@H](O)[C@@H](C)/C=C/C=C\C=C\C=C\C=C\C=C\C=C\[C@H](O[C@@H]2O[C@H](C)[C@@H](O)[C@H](N)[C@@H]2O)C[C@@H]2O[C@](O)(C[C@@H](O)C[C@@H](O)[C@H](O)CC[C@@H](O)C[C@@H](O)CC(=O)O[C@H]1C)C[C@H](O)[C@H]2C(=O)O (stereo in doubt),4.52%,
CC(C(=O)O)c1ccc(N2Cc3ccccc3C2=O)cc1 (stereo unspecified),8.38%,
O=C1C(=O)c2ncccc2-c2cccnc21,,0.148 µM (active)
CCC[C@@H]1C[C@@H](C(=O)N[C@@H]([C@H]2O[C@H](SC)[C@H](OP(=O)(O)O)[C@@H](O)[C@H]2O)[C@H](C)Cl)N(C)C1,4.72% and 1.78%,
CO/N=C(\C(=O)N[C@@H]1C(=O)N2C(C(=O)O)=C(CSc3cnns3)CS[C@H]12)c1csc(N)n1,2.82%,
O=C(O)c1cc(O)c2c(c1)[O][Bi][O]2,17.6%,
CCCCCCCC/C=C\CCCCCCCC(=O)O,5.58%,
CC[C@H]1OC(=O)[C@H](C)[C@@H](O[C@H]2C[C@@](C)(OC)[C@@H](O)[C@H](C)O2)[C@H](C)[C@@H](O[C@@H]2O[C@H](C)C[C@H](N(C)C)[C@H]2O)[C@](C)(O)C[C@@H](C)/C(=N\OCOCCOC)[C@H](C)[C@@H](O)[C@]1(C)O,-7.41% and 9.46%,
C#C[C@]1(O)CC[C@H]2[C@@H]3CCC4=CCCC[C@@H]4[C@H]3C(=C)C[C@@]21CC,-1.95%,
